assay: small-molecule microarray binders of probe aDKK1, primary screen, biochemical, biotinylated probe, 635/667 nm fluorescence (AID 1099); conditions: higher = more signal;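 also: score merges 667nm spot fluorescence with signal to noise across triplicate slides; reference of the scale not given here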

| SMILES | composite z-score |
| --- | --- |
| CCOC(=O)C[C@H]1[C@H](OC(=O)c2ccc(-c3ccccc3)cc2)[C@@H](NC(=O)Cc2ccc(OC)cc2)c2cc(OCCCO)ccc2N1C(=O)c1ccc2ccccc2n1 | 0.593 |
| C=CC[C@@]1(C(=O)NCC(O)CO)N=C(c2ccc(OCCCO)cc2)O[C@@H]1c1ccccc1N=[N+]=[N-] (stereo partly specified) | 0.854 |
| CCCCC=C[C@@H](NC(=O)c1ccco1)c1ccccc1 | 0.373 |
| CC(C)(C)OC(=O)CC[C@@]1(C(=O)NCCN2CCOCC2)N=C(c2ccc(OCCCO)cc2)O[C@@H]1c1ccccc1 | 1.06 |
| CC(C)(C)N1CC=CC23O[C@@H]4C=CCOC(=O)[C@@H]4[C@H]2C(=O)N(CCCCCO)[C@@H]3C1=O (stereo partly specified) | -0.275 |
| COc1ccc(C(O)C2C=CC3C(=O)N(c4ccccc4)C(=O)C3N2Nc2ccc([N+](=O)[O-])cc2)cc1OCc1ccccc1 (stereo unspecified) | 1.86 |
| CN(C)C(=O)[C@]1(CCC(=O)OC(C)(C)C)N=C(c2ccc(OCCCO)cc2)O[C@@H]1c1ccccc1N=[N+]=[N-] | 0.533 |
| O=C1OCC=C[C@H]2OC34C=CCN(c5ccc6ccccc6c5)C(=O)[C@H]3N(CCCO)C(=O)[C@@H]4[C@@H]12 (stereo partly specified) | 0.0114 |
| COC(=O)c1c(CC[C@@H](CO)NC(=O)N[C@@H](Cc2ccccc2)Cn2cc(C3(O)CCCCC3)nn2)oc(C(C)=O)c1C(=O)OC | -0.27 |
| C=CCOC(=O)[C@H]1[C@@H]2C(=O)O[C@@H](c3ccccc3)[C@@H](c3ccccc3)N2[C@@H](c2ccc(OCCOC(=O)[C@@H]3C[C@@H]4C(=O)NCC(=O)N4[C@@H]3c3ccc(O)cc3)cc2)[C@]12C(=O)Nc1ccccc12 | -0.206 |
| [N-]=[N+]=NCc1ccccc1[C@H]1OC(c2ccc(OCCCO)cc2)=N[C@@]1(CCS(=O)(=O)c1ccccc1)C(=O)N1CCOCC1 | 1.19 |
| N[C@@H](Cc1ccccc1)Cn1cc(-c2ccccc2)nn1 | 0.552 |
| CC(C)CNC(=O)[C@@]1(c2ccc([N+](=O)[O-])cc2)CC(=O)N(CC23CC4CC(CC(C4)C2)C3)[C@@H]1c1ccc(CO)cc1I | 0.109 |
| O=C(CCN1CCOCC1)c1cccc(O)c1 | 0.191 |
| COC(=O)C(CC#Cc1ccc2c(c1)[C@]1(C(=O)N2)[C@H](c2ccc(OCCO)cc2)N2[C@H](c3ccccc3)[C@H](c3ccccc3)OC(=O)[C@H]2[C@@H]1C(=O)NC[C@H](O)c1ccccc1)C(=O)OC | 0.392 |
| C#CCN(C(/C=C/c1ccccc1)CO)C(C(=O)O)c1ccccc1 (stereo unspecified) | -0.285 |
| COc1ccc(C(=O)Nc2cccc(CN3C(=O)[C@@]4(O[C@@H](CCn5cc(CCO)nn5)[C@H]([Si](C)(C)c5ccc(OC)cc5)[C@H]4C)c4ccccc43)c2)cc1 | -0.111 |
| O=C(CS)NCCCCCCNC(=O)[C@@H]1C[C@@H]2C(=O)N3CCC[C@H]3C(=O)N2[C@@H]1c1ccc(O)cc1 | -0.207 |

| SMILES | composite z-score |
| --- | --- |
| CCCNC(=O)[C@@]1(c2ccc([N+](=O)[O-])cc2)CC(=O)N(CC23CC4CC(CC(C4)C2)C3)[C@@H]1c1ccc(CO)cc1 | 0.644 |
| CC(C)c1ccc(NN2C(C(O)c3c(F)cccc3Cl)C=CC3C(=O)N(c4ccccc4)C(=O)C32)cc1 (stereo unspecified) | 1.24 |
| COc1ccc([Si](C)(C)[C@@H]2[C@@H](CCn3cc([C@H](O)c4ccccc4)nn3)O[C@]3(C(=O)N(Cc4ccc(N5C(=O)c6cccc7cccc5c67)cc4)c4ccccc43)[C@H]2C)cc1 | -0.187 |
| [N-]=[N+]=Nc1ccccc1C[C@]1(C(=O)NCCN2CCOCC2)N=C(c2ccc(OCCCO)cc2)O[C@H]1c1ccccc1 | 0.641 |
| COC(=O)C[C@@H]1C[C@H](C)[C@]2(O1)C(=O)N(Cc1ccccc1)c1ccc(NC(C)=O)cc12 | -0.148 |
| Cc1ccc([C@H]2C(C(=O)O)=C[C@@H](C)N2S(=O)(=O)c2ccc(C)cc2)cc1 | 0.353 |
| O=C1O[C@H](c2ccccc2)[C@H](c2ccccc2)N2[C@H]1[C@@H](C(=O)O)[C@]1(C(=O)Nc3ccc(C#CC4=CCCCC4)cc31)[C@H]2c1ccc(OCCO)cc1 | -0.211 |
| C=CC(=C)C1=CCO[C@@H]1[C@H]1CCCN1S(=O)(=O)c1ccccc1[N+](=O)[O-] | -0.268 |
| CCC(CC)C(O)C1C=CC2C(=O)N(c3ccccc3)C(=O)C2N1Nc1ccc(C#N)cc1 (stereo unspecified) | 1.29 |
| CC(C)N1C(=O)c2ccccc2[C@@H](C(=O)NCCCN(C)C)[C@@H]1c1ccc(CO)cc1 | 0.744 |
| COC(=O)[C@@]1(Cc2ccc(F)cc2)[C@H]2c3cc(C(=O)N4CCCC4)n(Cc4cccc5ccccc45)c3C[C@H]2CN1C(=O)c1ccccc1 | 0.479 |
| CCOC(=O)[C@H]1C/C=C/C[C@H](C(=O)OCC)C(=O)O[C@H]2[C@@H](OC)O[C@H](CO)[C@@H](OC(=O)Nc3ccc4c(c3)OCO4)[C@@H]2OC1=O | 0.0005 |
| COCC(=C=CC[C@@H](O)c1ccc(CO)o1)CCO | -0.239 |
| Cc1cc(C)c(C(O)C2C=CC3C(=O)N(c4ccccc4)C(=O)C3N2Nc2ccc(C#N)cc2)c(C)c1 (stereo unspecified) | 1.05 |
| COc1ccc(C#Cc2ccc3c(c2)[C@]2(C(=O)N3)[C@H](c3ccc(O)cc3)N3[C@H](c4ccccc4)[C@H](c4ccccc4)OC(=O)[C@H]3[C@@H]2C(=O)N2CCCCCCC2)cc1 | 2.69 |
| O=C1C2C=CC(C(O)c3ccc(F)cc3)N(Nc3ccccc3)C2C(=O)N1c1ccccc1 (stereo unspecified) | 1.05 |
| COc1cc2c(cc1OC)CN(C(=O)[C@@H]1[C@H]3C(=O)O[C@H](c4ccccc4)[C@H](c4ccccc4)N3[C@H](c3ccccc3OCCO)[C@@]13C(=O)Nc1ccc(C#CCNC(N)=O)cc13)CC2 | 0.0627 |
| Cc1ccc(F)cc1S(=O)(=O)N[C@@H]1CCN(Cc2ccc(-c3ccccc3)cc2)C1 | -0.188 |

From PubChem BioAssay
